From PubChem BioAssay
Shown are actives, neighbours in structure and some others; about 3.2% of the full set was active somewhere.
CRFBP-R2 agonist: CRF-BP/CRF-R2 complex agonism; HEK293 CRF-R2/CRF-BP, calcium dye fluorescence (FLIPR); percent of saturating CRF peptide response; activation, % at 13.2 µM; 0.46% of 350,000 active; AID 588473;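 active means activation of at least 50%, plus an integration ratio under a set limit after plate pattern correction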
CRFR2-BP antag: CRF-BP/CRF-R2 complex antagonism; HEK293 CRF-R2/CRF-BP, CRF-induced calcium fluorescence; inhibition, % at 11.8 µM; 0.59% of 350,000 active; AID 588475;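 active means inhibition of the ligand-induced calcium signal above about 50% at the single tested concentration, limit read from the data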
Cardio protect: modulators protecting cardiomyocytes from myocardial damage. H9c2 cardiomyocytes, H2O2 injury protection, ATPLite, 2 h. protection from H2O2 cell death, % at 20 µM. 0.63% of 360,000 active. AID 588492;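 active means compounds giving at least 50% protection of heart cells from peroxide-induced death in the single-dose screen, raw or plate-pattern-corrected value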
FAS TE block: blocks the thioesterase domain of human fatty acid synthase; recombinant FAS-TE, OMFH fluorogenic substrate, fluorescence endpoint; inhibition, % at 15 µM; 0.67% of 360,000 active;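 active means compounds whose normalised, plate-corrected inhibition of enzyme fluorescence in the single-dose primary screen is 50% or more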
aDG glyco act: increases alpha dystroglycan glycosylation; Pro5-aDG cells, alpha-DG glycosylation AlphaScreen (IIH6); 0% Pro5, 100% B10-LARGE cell signal; activation, % at 10 µM; 0.22% of 360,000 active;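 active means activation of at least 8% versus controls, or a plate z-score of at least 8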;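 further: Pro5 are CHO cells carrying HIG-tagged alpha-DG that lacks glycosylation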
PfG6PD inh: PfG6PD (Plasmodium falciparum) enzyme inhibition; PfGluPho enzyme, NADPH resazurin-diaphorase fluorescence; inhibition, % at 20 µM; 0.78% of 350,000 active; AID 504690;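 active means inhibition reaching at least a set limit at 20 µM in the primary screen, cut at about 59% in these data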
Of the large screens only hits and unclear results are named; the others gave an inactive call.

Cc1cc(C)n(CCC(=O)N=Nc2c(O)[nH]c3ccc(Br)cc23)n1	CRFR2-BP antag 93.4
CC1(C(=O)Nc2ccc3[nH]ncc3c2)CCN1C(=O)Cc1ccc(-c2ccccc2)cc1 (stereo unspecified)	none (no result: CRFBP-R2 agonist, CRFR2-BP antag, PfG6PD inh)
CC(C)Cn1c(N)c(C(=O)COC(=O)/C=C/c2ccccc2)c(=O)n(C)c1=O	none
COc1ccc(C)c2sc(NC(=O)c3cccc(N4C(=O)CCC4=O)c3)nc12	none
Cc1[nH]c2ccccc2c1/C=N/NC(=O)c1cc(-c2cccs2)[nH]n1	Cardio protect 51.0
Oc1ccc(C2=Nn3c(nnc3-c3ccco3)SC2)cc1O	Cardio protect 69.0
COc1ccnc(Oc2ccccc2)c1C(=O)N/C=N/OCc1ccc(F)cc1Cl	Cardio protect 69.2
Cc1cccc(N(CC(=O)Nc2cccnc2)S(C)(=O)=O)c1	none
COC(=O)c1ccc(C(=O)OC)c(NC(=O)COC(=O)C23CC4CC(CC(O)(C4)C2)C3)c1	Cardio protect 87.8
COc1ccccc1CNC(=O)COC(=O)c1nccnc1N	none
COc1ccc(NC(=O)CNC(=O)Cn2c(C)cc3ccccc3c2=O)cc1OC	none
Fc1ccc(-[n+]2nc(Nc3ccccc3)sc2-c2c(Cl)cccc2Cl)cc1	PfG6PD inh 63.7
O=C(CCn1cnc(-c2ccccc2)c1-c1ccccc1)N/N=C/c1ccccc1O	Cardio protect 57
CC/C(C)=N\N=C\c1c(O)n(CC)c2cc(C3=NNC(=O)CC3)ccc12	Cardio protect 61.0
O=C(/C=C/c1ccccc1Cl)Nc1cccnc1	none
Cc1ccc2occ(C(c3nnnn3C3CCCC3)N3CCN(C(=O)c4ccco4)CC3)c(=O)c2c1 (stereo unspecified)	Cardio protect 52
COCCCNC1=C(Cl)C(=O)c2ccccc2C1=O	none
O=C(O)c1cc(-c2ccc(/C=C3/SC(=S)N(Cc4ccccc4)C3=O)o2)ccc1Cl	CRFBP-R2 agonist 208.9
c1ccc2c(CN3CCCCC3)csc2c1	CRFBP-R2 agonist 96
COc1ccc(OC)c(S(=O)(=O)NCCCN2CCCC2=O)c1	none
COc1cc(CN2CCN(C3CCC3)CC2CCO)cc(OC)c1 (stereo unspecified)	none
Cc1nnc(C)n1/N=C/c1cccs1	CRFR2-BP antag 55
COCc1cc(=O)n2[nH]c(-c3ccccc3)cc2n1	CRFR2-BP antag 79
COc1ccccc1Nc1nc(-c2c(C)[nH]c3ccccc23)cs1	none
O=c1c2c(nc3n1CCS3)c1cc(F)ccc1n2Cc1cc(=O)n2cc(Cl)ccc2n1	PfG6PD inh 61.7 (no result: Cardio protect, FAS TE block, aDG glyco act)
O=S(=O)(Cc1ccccc1)NCc1cccnc1	none
CC(=O)Nc1cccc(-c2ccnc3c2CC(C(=O)NCc2ccc(N(C)C)cc2)O3)c1 (stereo unspecified)	none (no result: CRFBP-R2 agonist, CRFR2-BP antag, PfG6PD inh)
CC1CCN(Cc2c(C(=O)N/N=C/c3cc(Br)ccc3O)nnn2-c2nonc2N)CC1	Cardio protect 64
COCCn1c(N)c(C(=O)NCC2CCCO2)c2nc3ccccc3nc21 (stereo unspecified)	none
COc1cccc(NC(=O)CN(C)C(=O)CCCc2nc3ccccc3s2)c1	none
O=[N+]([O-])c1ccccc1S(=O)(=O)N1CCN(S(=O)(=O)c2ccc3c(c2)OCCO3)CC1	FAS TE block 53.2
CCCn1nc(-c2ccccc2)c2nc3ccccc3nc21	CRFBP-R2 agonist 106 (no result: Cardio protect, FAS TE block, aDG glyco act)
CCn1c2ccc(Cl)cc2c2nc3ccccc3nc21	none (no result: Cardio protect, FAS TE block, aDG glyco act)
Oc1ccc(N=Cc2ccc(OCc3ccccc3)cc2)cc1	PfG6PD inh 87
COc1ccc(NC(=O)CCN2CCCCC2)cc1	none
O=C(NC1CCCCC1)C(c1ccc2ncccc2c1)N(Cc1ccccc1)C(=O)c1ccc2c(c1)OCCO2 (stereo unspecified)	Cardio protect 53.0
O=C(CCCc1ccccc1)Nc1nncs1	CRFR2-BP antag 63.5
O=C(Nc1cccc(N=Cc2cc(Cl)cc(Br)c2O)c1)c1ccco1	Cardio protect 50
CC(c1ccccc1)N(C)C(=O)CSc1nnc(C2CC2)n1C1CC1 (stereo unspecified)	none
Cc1cc(C)n(CCC(=O)Nc2ccc3c(c2)OCCO3)n1	none
O=C(NCc1cccnc1)c1cc(C2CCCCN2C(=O)OCc2ccccc2)on1 (stereo unspecified)	none (no result: CRFBP-R2 agonist, CRFR2-BP antag, PfG6PD inh)
CCOC(=O)[C@]12CCC=C1N(Cc1ccccc1)C(=O)[C@H](CC(=O)NCc1ccc(OC)c(OC)c1)C2	none (no result: CRFBP-R2 agonist, CRFR2-BP antag, Cardio protect, PfG6PD inh)
Fc1ccc(-n2cc(-c3ccccc3)c3c(N4CCOCC4)ncnc32)cc1	Cardio protect 58
COc1ccc(C(=O)Nc2c(-c3cccs3)c(=O)c3ccccc3n2C)cc1	none
COc1ccc2[nH]c3c(c2c1)CCN1C(=O)C(CC(=O)NCCN2CCOCC2)C[C@H](C(=O)N2CCOCC2)[C@@]31CCC1CCCC1 (stereo partly specified)	none
CC(C)CNC(=O)CN1c2cccc3cccc(c23)S1(=O)=O	CRFR2-BP antag 78.6
C=CCN1C(=O)/C(=C/C=C2/N(CC)c3ccc(S(=O)(=O)N(C)C)cc3N2CC)SC1=S	CRFBP-R2 agonist 164
CNc1nc(-c2ccc(S(=O)(=O)N3CCCCC3)cc2)cs1	none
O=C(Nc1cccc(Cl)c1)C1CCCN(C2=NS(=O)(=O)c3ccccc32)C1 (stereo unspecified)	none
O=C(COC(=O)c1ccccc1O)Nc1cccnc1Cl	none
Cc1nc(N2CCN(c3ccccn3)CC2)c2c(C)c(C(=O)Nc3ccccc3F)sc2n1	Cardio protect 50.2
COc1ccccc1OCCSc1nc2ccccc2c(=O)[nH]1	Cardio protect 66
Cc1nnc(C)n1/N=C/c1ccccc1	none
Cc1ccc(/C=N/NC(=O)CSc2nc3ccccc3c(=O)n2-c2ccccc2)s1	none
Cc1ccc(NP(=O)(c2ccc(N(C)C)cc2NC(=O)c2cccs2)N2CCOCC2)cc1 (stereo unspecified)	none
CCOc1ccc(C2C(C#N)=C(N)N3C(=C2C#N)Sc2ccccc23)cc1 (stereo unspecified)	CRFBP-R2 agonist 93
Cc1cc(C)n(-c2nc3ccccc3nc2N2CCN(S(=O)(=O)c3ccc4ccccc4c3)CC2)n1	FAS TE block 67
Cc1ccc(N=Cc2sc(O)c3ccccc23)cc1	CRFBP-R2 agonist 59
Cc1c(OCC(=O)NCCN2CCOCC2)ccc2c3c(c(=O)oc12)CCC3	CRFR2-BP antag 115
Cc1cc(N2CCCC2)ccc1/C=C1\NC(=S)N(C)C1=O	CRFBP-R2 agonist 169.5
CN(Cc1ccccc1)C(=O)c1cccc(NC(=O)Cc2ccc(NC(=O)C3CCN(S(=O)(=O)c4cccc([N+](=O)[O-])c4)CC3)cc2)c1	none
CC(C)OCCCNC(=O)CNC(=O)c1ccc(Cl)c(Cl)c1	none
CCOC(=O)c1cn2nc(Oc3ccc(NC(C)=O)cc3)ccc2n1	none
C/C(=N\Nc1ccc(C(F)(F)F)cn1)c1ccc(S(=O)(=O)NCc2ccco2)cc1	none
CC(=O)Nc1ccc(Cl)c(C(N)=O)c1	none
COc1ccc(-c2nn3c(-c4ccccn4)nnc3s2)cc1OC	none
CC1CCN(c2ccc([N+](=O)[O-])cc2C(=O)N2CCOCC2)CC1	none
C=CCOc1ccc(CNc2ccc3[nH]c(=O)[nH]c3c2)cc1OCC	none
